The whole screen tested about 65,000 compounds, of which about 2,100 (3.2%) showed an effect of 50% or more. The median lay at about -52%. Many of the other results were omitted from the sample, so strong results are more common in it than they were.
tested on: Plasmodium falciparum; assay: Screen against P. falciparum Asexual Blood Stage (ABS), at 5uM; assay type: functional, Dd2; details: tested at 5 uM

| SMILES | INHIBITION |
| --- | --- |
| CC(=O)N(c1ccc(F)cc1)c1nc(CN2CCCC2C(C)C)cs1 (stereo not drawn) | 90.3% |
| CN(C)C(=O)CN1CCC2(CCCN(Cc3cccnc3)C2)C1=O (stereo not drawn) | -34% |
| c1coc(-c2nc(CNC3CCC4(CCNCC4)CC3)no2)c1 | 73.4% |
| c1cncc(-c2ccc3c(c2)CCC32CCN(Cc3ccco3)CC2)c1 | 73.9% |
| O=C1[C@H]2CN(Cc3ccccc3)C[C@H]2CN1c1cncnc1 | -76.5% |
| CCc1nnc(CN(C)C(=O)CN2CC(c3ccccc3)CC2=O)o1 (stereo not drawn) | -112% |
| CN(Cc1nc2ccsc2c(=O)[nH]1)C[C@@H]1CCCN2CCCC[C@H]12 | -20.7% |
| O=C(NCc1ccccn1)[C@H]1COC[C@H]2CN(C3CCCC3)C[C@H]21 | -109% |
| CCOCC(=O)NC(C)Cc1ccccc1Br (stereo not drawn) | -68.7% |
| O=C(c1cccnc1)N1C[C@@H]2OCCN(CCN3CCCC3)[C@@H]2C1 | -134% |
| CCc1[nH]c2c(CNc3nccc(N)n3)cc(C)cc2c1C | 90.9% |
| Cc1cnc(N2C[C@H]3CCN(CC4CC4)C[C@H]3C2)nc1 | 65.5% |
| CNc1ncccc1C(=O)N1CCC2(CCN(C)C2)CC1 | -89.3% |
| O=C(CC(F)(F)F)N1C[C@H]2CCN[C@H]2C1 | -86.8% |
| CN1CCN(c2ccccc2CNC(=O)Cc2ccccc2F)CC1 | 77% |
| Cc1cccc(C)c1Nc1noc2c1CN(C(=O)c1ccnn1C)CC2 | 81.7% |
| O=C(C[C@@H]1COC[C@H]2CN(Cc3ccncc3)C[C@@H]12)N1CCCC1 | -88% |
| Fc1cccc(O[C@@H]2C[C@H]3CN(Cc4ccccn4)CCN3C2)c1 | -29.8% |
| CCN1CCN(c2ccc(F)cc2C(C)NCc2ccncc2)CC1 (stereo not drawn) | 72.4% |
| c1cnc(N2CCCC3(CCN(Cc4ccsc4)C3)C2)nc1 (stereo not drawn) | 68.1% |
| CC(O)CN1CCC(CNCc2cccc(OC(F)(F)F)c2)CC1 (stereo not drawn) | 80.1% |
| CN1CCn2c(-c3cccc(F)c3)cnc2C12CCN(CC1CC1)CC2 | 76.5% |
| COc1cccc(CC(C)NC(=O)NC(C)C)c1 (stereo not drawn) | -64.2% |
| COCC(=O)NC(C)Cc1ccc(Br)cc1 (stereo not drawn) | 17.4% |
| CN1CCN(c2ccc(F)cc2C(N)=O)CC1 | -105% |
| CCn1ccnc1CN1CCNCC1C (stereo not drawn) | -43.7% |
| Clc1ccccc1-c1cc(CNc2ncnc3c2CCNCC3)no1 | 80.3% |
| Cn1cc(CN2CCCC3(CCN(c4cccnc4)C3=O)C2)cn1 (stereo not drawn) | -131% |
